High-throughput results: PubChem BioAssay, National Center for Advancing Translational Sciences (NCATS)
D2 PAM-1: potentiates the human D2 dopamine receptor allosterically; P14416; DiscoveRx D2 beta-arrestin cells, luminescence, 90 min; 100% = 57 uM dopamine signal; 0.23% of 360,000 active; potentiation, % (no concentration beside the values); in the data active = potentiation above about 50%; inconclusive = mostly about 30% to 49%
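PathHunter D2 cells, attached overnight at 37 deg C, received compound in DMSO plus dopamine at EC20 (50 nM final) for 90 min at 37 deg C. Beta-arrestin recruitment was read as luminescence after 1 h with detection reagent at ambient temperature.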
D2 ag-1: agonists of human D2 dopamine receptor (beta-arrestin) | DiscoveRx PathHunter D2 beta-arrestin, luminescence, 90 min; 100% = 57 uM dopamine signal | activation, % (concentration not given with the values) | 0.084% of 360,000 active; in the data active = activation above about 40%; inconclusive = between about 15% and that limit
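DiscoveRx PathHunter D2 beta-arrestin cells (2,100/well) attached overnight, then compound-stimulated 90 min at 37 C in HBSS/10 mM HEPES/0.1% Tween-20 buffer; beta-galactosidase complementation read by luminescence after 1 h at ambient temperature. Dopamine 57 uM final (EC100) as control.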
D2 antagonist: D2 dopamine receptor (human) antagonism | 2% of 340,000 active | P14416 | inhibition, % at 10 µM | HEK293 TREx D2 cells, calcium flux, dopamine EC80; in the data active = inhibition above about 30%; inactive = below that, where a call was filed; also: 0% is about no effect
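Read-out: kinetic calcium fluorescence (1 cycle/s) in inducible HEK293 T-REx D2 cells after an EC80 dopamine addition that followed 180 s compound preincubation. Loss of the dopamine response indicates antagonism.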
D2 PAM-2: positively modulates the human D2 dopamine receptor allosterically | P14416 | HEK293 T-REx D2, calcium flux, EC20 dopamine potentiation | potentiation, % at 10 µM | 0.34% of 340,000 active;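 active = potentiation over 3 SD above the plate norm, cut at about 30% in these data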; also: 0% is about no effect
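Using a no-wash calcium dye in inducible, force-coupled HEK293 Trex cells expressing D2, we tracked fluorescence each second for 180 s after compound, then for 180 s after EC20 dopamine to detect augmented signalling.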
LDHA inh: LDHA (human) enzyme inhibition. AID 1347041. purified LDHA, NADH/diaphorase-resazurin fluorescence; active compounds read low. activity change, % (values are at about 110 or 230 µM). P00338. 0.15% of 480,000 active; in the data active = activity change below about -30%; inconclusive = mostly about -25% to -30%;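 also: plate controls were DMSO wells for no effect and wells without enzyme for full effect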
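Resorufin fluorescence (ex540/em590), read at 0 and 20 min after diaphorase/resazurin addition, reports the NADH left after a 5 min room-temperature reaction of 2 nM human LDH5 with 0.06 mM NADH and 0.2 mM pyruvate.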
D2 ag-2: agonists of human D2 dopamine receptor; P14416; AID 485358; HEK293 T-REx D2 cells, calcium flux agonist mode; activation, % at 2 µM; 0.53% of 340,000 active;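 active = activation over 3 SD above normal in the single-dose calcium agonist read, cut at about 30% in these data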; also: 0% is about no effect
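Calcium-flux readout, 1 cycle/sec over 180 s following compound pin transfer, in inducible HEK293 Trex D2 cells (force-coupled); dopamine controls included. Positive calcium responses during this window marked compounds as potential agonists.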
D3 arrestin ag: activates human D3 dopamine receptor beta-arrestin recruitment; shares compounds with D2 ag-2; DiscoveRx D3 beta-arrestin cells, luminescence, 90 min; Potency, µM (titrated, usually from 76.9 µM), for inactives: top-dose activation, hits mostly activators; 4% of 2,300 active; AID 720506;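 also: potency is read from the fitted curve at half-maximal effect; 100% = dopamine control response; nearly all actives have a fitted effect of over 70% in size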
Target sequence (P35462 whole entry, looked up): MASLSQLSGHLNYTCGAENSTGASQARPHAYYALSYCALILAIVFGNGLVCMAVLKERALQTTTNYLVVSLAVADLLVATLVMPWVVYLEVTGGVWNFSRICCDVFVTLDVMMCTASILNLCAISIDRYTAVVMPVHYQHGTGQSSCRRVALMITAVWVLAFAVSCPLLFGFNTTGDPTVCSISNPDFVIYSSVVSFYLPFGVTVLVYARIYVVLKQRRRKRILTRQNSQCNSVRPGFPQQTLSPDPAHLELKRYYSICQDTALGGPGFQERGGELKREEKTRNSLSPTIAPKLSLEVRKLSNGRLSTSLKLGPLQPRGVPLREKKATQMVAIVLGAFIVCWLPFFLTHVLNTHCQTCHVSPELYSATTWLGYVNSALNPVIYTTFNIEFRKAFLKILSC
D2 ag-3: D2 receptor agonism, beta-arrestin counterscreen; shares compounds with D2 ag-2; DiscoveRx PathHunter D2 beta-arrestin, luminescence, 90 min; response scale: percent relative to full dopamine signal; Potency, µM (titrated, usually from 76.9 µM), for the others: at the top dose activation, actives largely listed as activators; 5.9% of 2,300 active; also: potency is read from the fitted curve at half-maximal effect; % of control where 0% means no effect; nearly all actives have a fitted effect of over 70% in size
An asterisk follows results filed as active; ? = inconclusive; nt = no result given; ! = a repeat was not active. Compounds with a hit are over-represented: about 2.1% of the library has one in this group of screens. Unless noted, calls follow the shape of the dose curve; as a rule, active = well fitted activation curve with a large enough effect; inconclusive = small, poorly fitted or top-dose-only effect; inactive = flat fitted curve, though single readings scatter.

SMILES | D2 PAM-1 | D2 ag-1 | D2 antagonist | D2 PAM-2 | LDHA inh | D2 ag-2 | D3 arrestin ag | D2 ag-3
O=C(NCc1ccccc1)c1nncc(-c2ccccc2)n1 | -15 | -5 | 9 | -2 | -9 | 0 | 2% | -4%
C/C=C(\C)CN1CCN(c2ccccc2)CC1 | -10 | 13 | 75* | -21 | -2 | 79* | 2% | 25%
Cc1cc2ccccc2n1CC(=O)NCC(=O)N1CCCC1 | nt | nt | nt | nt | 0 | nt | nt | nt
CC1(C)O[C@@H]2[C@H](O1)[C@@H](CO)O[C@H]2n1cnc2c(=O)[nH]cnc21 | 0 | -2 | -9 | -2 | 0 | -1 | -3% | -2%
COc1ccc(C2=CC(=O)C[C@H](c3ccc(OC)c(OC)c3)C2)cn1 | -5 | 1 | -11 | -3 | -8 | 1 | 2% | 4%
N#Cc1c(-c2ccccc2)cc(-c2cccs2)nc1SCCS(=O)(=O)c1nc2ccccc2s1 | nt | nt | nt | nt | -3 | nt | nt | nt
Cc1ccc(C2CC(=O)C3=C(C2)OC(N)=C(C#N)C3c2ccc(Cl)c(Cl)c2)cc1 (stereo not drawn) | nt | nt | nt | nt | 0 | nt | nt | nt
COCCCn1c(SCC(=O)NC2CCS(=O)(=O)C2)nnc1-c1ccc(Cl)cc1 (stereo not drawn) | -1 | -4 | -6 | 4 | -2 | 0 | -3% | -2%
O=C(CN1C(=O)COc2ccccc21)NCCCN1CCN(Cc2ccccc2)CC1 | -18 | -1 | 10 | -16 | -8 | 1 | nt | nt
Cc1ccc(C(=O)NCCC(=O)N2CCC3(CC2)NCCc2[nH]cnc23)cc1 | -2 | 1 | -34 | 5 | 0 | 1 | nt | nt
COc1ccc(Nc2nc(N)c(C(=O)c3ccc(OC)c(OC)c3OC)s2)cc1 | nt | nt | nt | nt | 0 | nt | nt | nt
CN(C(=O)c1cccc(NC(=O)Cc2ccc(NC(=O)C3CCN(C(=O)c4ccccc4)CC3)cc2)c1)C1CCC1 | 7 | 4 | nt | nt | -5 | nt | nt | nt
CN(C(=O)c1ccc(NC(=O)Cc2ccc(NC(=O)C3CCN(C(=O)c4ccccc4)CC3)cc2)cc1)C1CC1 | -14 | -4 | -3 | 2 | -4 | 1 | -4% | -5%
CCOc1ccc(NC(=O)NCCN2CCN(c3cccc(C)c3C)CC2)cc1 | -23 | -5 | 5 | -34 | -1 | 17 | nt | nt
COc1ccc(CCNC(=O)c2ccc(OCc3c(C)noc3C)c(OC)c2)cc1 | -22 | 0 | nt | nt | -5 | nt | nt | nt
COc1cc(OC)c2ccc(=O)oc2c1C(CCN1CCN(c2ccccc2)CC1)c1ccc(N(C)C)cc1 (stereo not drawn) | -20 | 2 | 62* | -15 | 0 | 53* | 1% | 12%
COC(=O)CCN(C(=O)C1C2CC3CC(C2)CC1C3)c1ccccn1 (stereo not drawn) | 0 | ? | 14 | -7 | -8 | 41* | 1% | ?
O=S(=O)(NCC(c1ccc2c(c1)OCO2)N1CCN(c2ccccc2)CC1)c1ccccc1 (stereo not drawn) | 10 | ? | 80* | -28 | -5 | 71* | 13% | ?
COc1cccc(CN2CCN(c3ncccn3)CC2)c1OC | 10 | ? | 60* | -18 | -15 | 81* | 14% | ?
N#Cc1nc(-c2cccc(Cl)c2)oc1NCCCN1CCOCC1 | nt | nt | nt | nt | 16 | nt | nt | nt
COc1cccc(CN2CCN(C(=O)c3ccco3)CC2)c1 | ? | 70* | 82* | -17 | -18 | 84* | 78% | 8.9µM*
Cc1nc2ncccn2c1-c1csc(Nc2ccccc2)n1 | -46 | -5 | 25 | -26 | 1 | -3 | nt | nt
O=C1C[C@@H]2c3c(cccc3CN1Cc1ccc(F)cc1)C[C@@H](O)[C@H]2O | -7 | -3 | -4 | 5 | -5 | 1 | -5% | -3%
COc1ccc(NC(=S)N2CCN(c3ccccn3)CC2)cc1OC | 0 | 2 | 2 | -13 | -9 | 49* | -5% | -3%
Brc1cccc(CN2CCN(c3ncccn3)CC2)c1 | ? | 73* | 85* | -17 | -12 | 73* | 26% | 11µM*
SMILES | D2 PAM-1 | D2 ag-1 | D2 antagonist | D2 PAM-2 | LDHA inh | D2 ag-2 | D3 arrestin ag | D2 ag-3
O=C(c1ccccc1)N1CCN(Cc2ccccc2)CC1 | -28 | 1 | 21 | -11 | -24 | 3 | -23% | ?
CCCN(CC(=O)Nc1ccccc1C)C(=O)c1ccc2c(c1)OCO2 | -11 | -2 | -9 | 8 | 3 | -2 | -4% | -2%
O=C(C1CCCN1C(=O)c1cccs1)N1CCN(Cc2ccc3c(c2)OCO3)CC1 (stereo not drawn) | 10 | -3 | 37* | -20 | 2 | 63* | 4% | 16%
OC(COCc1ccc(Cl)cc1)CN1CCN(c2ccccn2)CC1 (stereo not drawn) | -1 | 45* | 84* | -24 | 1 | 83* | ? | ?
COc1cccc(-c2c(C(=O)N/N=C(\C)c3ccncc3)nnn2-c2nonc2N)c1 | -10 | 3 | -10 | -6 | -6 | 0 | nt | nt
CCOc1ccc(NC(=O)CN(C)C(=O)CCC2CCCCC2)cc1OCC | -16 | 2 | 12 | 6 | -8 | -1 | -4% | 1%
COc1cccc(CN2CCN(Cc3cc(OC)c(OC)c(OC)c3)CC2)c1OC | -11 | 5 | 4 | -9 | -35* | 0 | 0% | -1%
O=[N+]([O-])c1ccc(Oc2cccc(C(F)(F)F)c2)c2ccncc12 | nt | nt | nt | nt | 17 | nt | nt | nt
COc1ccc(-c2[nH]ncc2CN2CCCN(C(=O)c3ccco3)CC2)cc1F | -5 | 3 | nt | -18 | -4 | nt | -2% | 5%
Cc1ccc(CN2CCN(C(=O)CC(C)C)CC2)cc1 | 7 | 9 | nt | nt | -21 | nt | 2% | 10%
O=C(COC(=O)C1CCN(c2ccc(C(F)(F)F)cn2)CC1)Nc1ccc(Cl)cn1 | -4 | -6 | 10 | 2 | 1 | 1 | nt | nt
O=C(O)C1C2C=CC(C2)C1C(=O)NCCCc1ccccc1 (stereo not drawn) | -9 | 1 | -26 | 1 | -5 | 1 | nt | nt
CCOC(=O)CSc1nc2c(c(=O)[nH]c(=O)n2C)n1Cc1cccc(C)c1 | nt | nt | nt | nt | 2 | nt | nt | nt
N/C(=N/OC(=O)c1cccc([N+](=O)[O-])c1)c1cccc([N+](=O)[O-])c1 | ? | ? | -12 | 4 | -5 | 0 | nt | nt
CN1C/C(=C/c2ccsc2)C(=O)/C(=C/c2ccsc2)C1 | -19 | 1 | 44* | -23 | 10 | 69* | 0% | -2%
CCOC(=O)N1CCN(c2cccc(C)c2C)CC1 | 1 | 0 | 2 | -5 | -9 | -1 | nt | nt
CCOC(=O)N1CCN(CC(=O)Nc2c(C(=O)OC)[nH]c3cc(C)ccc23)CC1 | -7 | 15 | nt | -12 | 0 | nt | ? | 16%
